The source of these data is PubChem BioAssay (NCI).

This is part of a sample that, as a whole, favours compounds with a hit. Of some 83,000 tested, about 20% had one in any assay.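 For each line, cells grew in 96-well plates with the test compound present at a single concentration for 48 hours.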 A number with no mark means an inactive call. Calls of active or inactive are those of the source. Rule for the calls: active = growth percent below 10; inactive = the rest.

Holding throughout (experiment): NCI-60 one-dose screen, 48 h (100 = growth as untreated, 0 = no growth, -100 = all killed)
What all share (details): 10 µM unless noted

In test [1] the test system is K-562 leukemia.
In test [2] the test system is MALME-3M melanoma.
Test [3] relates to MDA-MB-231 breast.
In test [4] the test system is RXF 393 renal.
Test [5] relates to SF-268 CNS.
Test [6] concerns SF-295 CNS.
The test system of test [7] is SF-539 CNS.
The subject of test [8] is UACC-257 melanoma.
Test [9] deals with M14 melanoma.
Test [10] has as its system HCT-15 colon.
Test [11] deals with HT29 colon.
The subject of test [12] is SNB-75 CNS.
The test system of test [13] is SNB-19 CNS.
In test [14] the test system is U251 CNS.
Test [15] concerns PC-3 prostate.
The subject of test [16] is SK-MEL-5 melanoma.
The subject of test [17] is UACC-62 melanoma.
For test [18], the system named is SK-MEL-2 melanoma.
Test [19] has as its system SK-MEL-28 melanoma.
The test system of test [20] is LOX IMVI melanoma.

On to `Cc1cc(C(NC(=O)CCCCCNc2cccc3c2C(=O)N(C2CCC(=O)NC2=O)C3=O)c2cccnc2)c(O)c2ncccc12` (centres undefined), for which the growth in [1] was 17.8%; in test [2], -14.3% (active); in test [3] it was -11.5% (active); in test [4], 17.2%; in test [5] it was 23.6%; in test [6], 6.66% (active). Also, the growth in test [7] was 21.5%; in test [8], 26.2%; in [9], -5.27% (active); in test [10], 19%; in [11], 20.5%; in test [12], 8.96% (active). For the same compound, the growth in test [13] is 21.7%; in [14], 30.7%; in test [15] it was 6.73% (active); in test [16], -58.7% (active); in test [17], 18.5%; in test [18], -16.9% (active).

As for `C#Cc1nc(C2=C(C)C(=O)/C(=N/OC(C)=O)C2)cs1`, the growth in test [1] was 84%; in test [2] it was 86.1%; in test [3], 30.3%; in test [4] it was 85.1%; in [5], 82.2%; in [6] it was 56.1%. The growth is 58.4% in test [7]; 86.5% in [8]; 85.2% in test [9]; 88.1% in test [10]; 115% in test [11]; -46.3% (active) in test [12]. The growth in test [13] was 96.2%; in test [14] it was 98.1%; in [15], 94.3%; in [17], 80.3%; in [19], 107%; in test [18], 96.9%.

For the compound `CCN1C(=S)N(CC)C2C1N=C(SC)N2/N=C/C=C/c1ccccc1[N+](=O)[O-]` (centres undefined), the growth in test [1] is 68.1%; in test [2] it was 93.8%; in test [3], 89.7%; in [4] it was 115%; in test [5], 88.5%; in test [6], 90.4%. In addition, the growth in test [7] was 81.1%; in [8] it was 109%; in test [9] it was 108%; in test [10] it was 79.2%; in test [11], 93.5%; in test [12] it was 82.2%. Besides, the growth in test [13] was 103%; in test [14], 96.5%; in test [15], 85%; in test [16], 96.2%; in test [17], 85.1%; in test [18] it was 123%.

As to `CC(C)(C)Nc1nc2c(OCCc3ccccc3)cccn2c1-c1cccc(F)c1`, the growth was 1.65% (active) in test [1]; -10.8% (active) in test [2]; -40.9% (active) in [3]; -43% (active) in [4]; 18.8% in test [5]; -38.2% (active) in test [6]. In addition, the growth was -62.6% (active) in test [7]; 1.34% (active) in [8]; -3.59% (active) in test [9]; -60.2% (active) in test [10]; -14.2% (active) in [11]; 33.2% in test [12]. The growth was 20.4% in test [13]; -43.8% (active) in [14]; -4.7% (active) in test [15]; -7.68% (active) in [17]; -83.1% (active) in test [20]; 15% in test [19]. For the same compound, the growth in [18] is -81.2% (active).

For the compound `COc1ccc(Cc2nn(CC(=O)N/N=C/c3ccc(Cl)cc3)c(=O)c3c(C)noc23)cc1`, the growth in test [1] is 96.3%; in test [2], 95%; in [3], 76.2%; in test [4], 77.7%; in test [5], 83.9%; in test [6], 69.3%. In addition, the growth in test [7] is 58.7%; in [8], 90.9%; in test [9], 89.9%; in test [10], 88.3%; in test [11] it was 92.4%; in [12] it was -4.27% (active). In addition, the growth is 67.5% in [13]; 71.4% in [14]; 78.9% in [15]; 99.2% in [17]; 97.9% in [19]; 90.8% in test [18].

`CS(=O)(=O)c1ccc(-c2nc3ccccn3c2/C=N/Nc2nc(-c3ccc(Br)cc3)cs2)cc1`: the growth in test [1] is 86.1%; in [2] it was 128%; in test [3], 105%; in test [4] it was 99.7%; in test [5], 108%; in test [6] it was 102%. Further, the growth in test [7] is 105%; in test [8], 122%; in test [9] it was 112%; in [10] it was 92.6%; in test [11] it was 114%; in test [12], 114%. The growth in [13] is 103%; in test [14], 107%; in test [15] it was 100%; in [17], 102%; in [20] it was 112%; in test [19] it was 103%. In addition, in [18], the growth was 113%.

As for `c1ccc2c(NCCCn3ccnc3)c3oc4ccccc4c3nc2c1`, the growth in test [1] is 5.89% (active); in [2] it was 1.01% (active); in [3] it was -10% (active); in test [4], -33.3% (active); in test [5] it was 10.7%; in [6] it was 5.7% (active). Further, the growth is 4.46% (active) in test [7]; 16.4% in test [8]; 2.76% (active) in test [9]; -6.93% (active) in test [10]; -24% (active) in test [11]; 17.8% in [12]. Also, the growth was 11.9% in test [13]; 17.9% in test [14]; 5.76% (active) in test [15]; -14.9% (active) in test [17]; -61.6% (active) in [20]; 9.69% (active) in test [19]. The growth in test [18] is -27.2% (active).
